Holding throughout (test): NCI-60 one-dose screen, 48 h (100 = growth as untreated, 0 = no growth, -100 = all killed)
The subject of assay [1] is NCI-H23 lung. The note with it: 10 µM unless noted.
The subject of assay [2] is NCI-H322M lung. The note with it: 10 µM unless noted.
Assay [3] concerns HOP-62 NSCLC. The note with it: 10 µM unless noted.
Assay [4] deals with NCI-H460 lung. The note with it: 10 µM unless noted.
Assay [5] deals with NCI-H522 lung. The note with it: 10 µM unless noted.
For assay [6], the system named is A549/ATCC NSCLC. The note with it: 10 µM unless noted.
Assay [7] concerns 786-0 renal. The note with it: 10 µM unless noted.
Assay [8] concerns COLO 205 colon. The note with it: 10 µM unless noted.
The subject of assay [9] is DU-145 prostate. The note with it: 10 µM unless noted.
Assay [10] has as its system K-562 leukemia. The note with it: 10 µM unless noted.
Assay [11] relates to MALME-3M melanoma. The note with it: 10 µM unless noted.
In assay [12] the test system is MDA-MB-231 breast. The note with it: 10 µM unless noted.
Assay [13] relates to RXF 393 renal. The note with it: 10 µM unless noted.
The subject of assay [14] is SF-268 CNS. The note with it: 10 µM unless noted.
Assay [15] concerns SF-295 CNS. The note with it: 10 µM unless noted.
The test system of assay [16] is SF-539 CNS. The note with it: 10 µM unless noted.
In assay [17] the test system is UACC-257 melanoma. The note with it: 10 µM unless noted.
Assay [18] concerns M14 melanoma. The note with it: 10 µM unless noted.
Assay [19] deals with NCI-H226 lung. The note with it: 10 µM unless noted.
For assay [20], the system named is HOP-92 NSCLC. The note with it: 10 µM.

Structures are written as SMILES. This is part of a sample that, as a whole, favours compounds with a hit. Of some 83,000 tested, about 20% had one in any assay.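 48-hour exposure, single concentration, 96-well plates; percent growth endpoint where 0 means no net growth. Active: below 10.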 Values without a mark were called inactive. The source made the active and inactive calls.

For `COc1ccc(-n2c(SCc3nnc(NC(=O)c4ccc(Br)cc4)s3)nc3cc(OC)c(OC)cc3c2=O)cc1`, the growth was 92.5% in assay [1]; 85.5% in [2]; 92.3% in assay [3]; 93.5% in assay [4]; 89.2% in [5]; 102% in assay [6]. The growth in [7] was 105%; in assay [8], 104%; in assay [9], 89.4%; in [10] it was 100%; in assay [11], 92.2%; in assay [12], 87.9%. Also, the growth is 104% in [13]; 86.4% in [14]; 93.2% in assay [15]; 92.9% in [16]; 101% in assay [17]; 92.5% in [18].
With `c1n[nH]cc1-c1nc2ccc3[nH]ncc3c2c2c1CCCC2`, the growth is 19% in [1]; 31.1% in [2]; 14.7% in assay [3]; 9.2% (active) in assay [4]; 2.99% (active) in assay [5]; 15.7% in assay [6]. The growth in [7] was 16.9%; in assay [8], 8.98% (active); in assay [9], 20.4%; in assay [10], 33.9%; in assay [11], 11.5%; in [12], 49.1%. Moreover, the growth in [13] is -51.4% (active); in assay [14] it was 27%; in assay [15] it was 29.5%; in assay [16], 11%; in [17], 37.1%.
On to `COc1cc2nc(Cl)nc(Nc3cccc(C4=Nc5c(N)nc(N)nc5NC(c5ccc(Br)cc5)C4)c3)c2cc1OC` (configuration not stated), for which the growth in assay [1] is 91%; in [19], 93%; in assay [2] it was 98.1%; in assay [3], 43.5%; in [4] it was 28%; in assay [5] it was 68.2%. Also, the growth is 55.9% in assay [6]; 64.7% in assay [7]; 90% in [9]; 92.9% in assay [12]; 77.2% in assay [13]; 84.4% in assay [14]. Moreover, the growth is 32% in [15], 93.2% in assay [16], 105% in assay [17] and 84.1% in [18].
For the compound `Nc1nc(Nc2ccccc2SSc2ccccc2Nc2nc(N)nc(-c3cccc(Br)c3)n2)nc(-c2cccc(Br)c2)n1`, the growth was 31.6% in assay [1]; 94.8% in assay [2]; 11.8% in assay [3]; 31.8% in assay [4]; 86% in assay [20]; 1.19% (active) in assay [6]. Further, the growth in assay [7] is 79.3%; in assay [8], 116%; in assay [9] it was 62.1%; in [10] it was 58.8%; in [11], 99.9%; in [12], 57.3%. Moreover, the growth in assay [13] was 58%; in assay [14], 36.9%; in assay [15], 29.8%; in [16] it was 95.2%; in assay [17] it was 112%; in [18] it was 90.4%.
As to `Cc1ccc2c(c1)C13C(=C2Br)CCCN1C(=O)c1ccccc13` (configuration not stated), the growth was 92.8% in assay [1]; 97.5% in assay [2]; 96.9% in assay [3]; 105% in [4]; 78.8% in [20]; 80.8% in assay [5]. Besides, the growth in [6] was 98.1%; in assay [7] it was 84.3%; in [8], 108%; in assay [9], 102%; in [10], 46.3%; in assay [11] it was 85.3%. The growth in assay [12] was 93.7%; in assay [14], 90.6%; in assay [15] it was 94.2%; in assay [16] it was 98.4%; in [17], 93.3%.
In the case of `CC(=O)c1nnn(-c2c(C(=O)n3nc(C)cc3C)sc(=S)n2-c2ccccc2)c1C`, the growth in assay [1] is 106%; in [2], 107%; in assay [3] it was 107%; in [4] it was 113%; in assay [20] it was 113%; in [5], 99.8%. Also, the growth in [6] was 103%; in assay [7], 111%; in assay [8] it was 108%; in [9], 109%; in assay [10], 102%; in [11] it was 67.7%. Further, the growth was 89.2% in assay [12]; 103% in assay [13]; 106% in assay [14]; 109% in assay [15]; 96.6% in assay [16]; 101% in assay [17].
Turning to `O=C(NNc1nc2cc(F)ccc2n2c(CN3CCC(O)C3)ccc12)c1cnccn1` (configuration not stated), the growth is 20.2% in assay [1]; 24.8% in [2]; 14.6% in [3]; 5.14% (active) in assay [4]; 23.2% in assay [20]; -0.38% (active) in [5]. Moreover, the growth in [6] was 15.2%; in assay [7], 16.2%; in assay [8], 8.58% (active); in assay [9], 24%; in assay [10], 11.8%; in [11], 12.1%. Moreover, the growth was 34.2% in assay [12]; 22.6% in assay [14]; 4.11% (active) in assay [15]; 10.1% in assay [16]; 7.04% (active) in assay [17].
In the case of `Cc1ccc(NC(=O)c2ccc(CN3CCN(C)CC3)cc2)cc1Oc1ccc(-c2[nH]nc3ncnc(N)c23)cc1`, the growth is 99.6% in assay [1]; 97.3% in assay [2]; 104% in assay [3]; 110% in [4]; 98.3% in assay [20]; 89.9% in assay [5]. Moreover, the growth in assay [6] is 98.8%; in assay [7] it was 63.7%; in [8] it was 28.1%; in assay [9] it was 106%; in assay [10], 9% (active); in assay [11] it was 68.8%. The growth in assay [12] is 95.9%; in assay [13], 78.3%; in assay [14], 89%; in assay [15] it was 103%; in assay [16], 85.9%; in assay [17], 98.5%.
Consider `C=C(C)[C@@H]1CC[C@]2(COC)CC[C@]3(C)[C@H](CC[C@@H]4[C@@]5(C)CCCNC(C)(C)[C@@H]5CC[C@]43C)[C@@H]12`, for which the growth was 59.6% in assay [1]; 82.6% in [2]; 71.1% in assay [3]; -30% (active) in assay [4]; 74.9% in [20]; 39% in assay [6]. Besides, the growth in [7] is 31.4%; in assay [8], -49.2% (active); in assay [9], 57.9%; in [10] it was -47.7% (active); in assay [11], -4.67% (active); in assay [12] it was 62.8%. In addition, the growth in assay [13] is -4.43% (active); in assay [14], 78.9%; in assay [15], 58.3%; in [16], 51.7%; in assay [17] it was 13.3%; in assay [18], -39.4% (active).
